The whole screen tested about 310,000 compounds, of which about 14,000 (4.5%) showed an effect of 50% or more. Effects have a minus sign here. The sample as a whole holds a higher share of strong results than the screen did.
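Also: peak tail current of the secondary pulse compared with the same well before compound.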

human ether-à-go-go-related gene (hERG) potassium channel, sequence (Q12809 whole entry, looked up): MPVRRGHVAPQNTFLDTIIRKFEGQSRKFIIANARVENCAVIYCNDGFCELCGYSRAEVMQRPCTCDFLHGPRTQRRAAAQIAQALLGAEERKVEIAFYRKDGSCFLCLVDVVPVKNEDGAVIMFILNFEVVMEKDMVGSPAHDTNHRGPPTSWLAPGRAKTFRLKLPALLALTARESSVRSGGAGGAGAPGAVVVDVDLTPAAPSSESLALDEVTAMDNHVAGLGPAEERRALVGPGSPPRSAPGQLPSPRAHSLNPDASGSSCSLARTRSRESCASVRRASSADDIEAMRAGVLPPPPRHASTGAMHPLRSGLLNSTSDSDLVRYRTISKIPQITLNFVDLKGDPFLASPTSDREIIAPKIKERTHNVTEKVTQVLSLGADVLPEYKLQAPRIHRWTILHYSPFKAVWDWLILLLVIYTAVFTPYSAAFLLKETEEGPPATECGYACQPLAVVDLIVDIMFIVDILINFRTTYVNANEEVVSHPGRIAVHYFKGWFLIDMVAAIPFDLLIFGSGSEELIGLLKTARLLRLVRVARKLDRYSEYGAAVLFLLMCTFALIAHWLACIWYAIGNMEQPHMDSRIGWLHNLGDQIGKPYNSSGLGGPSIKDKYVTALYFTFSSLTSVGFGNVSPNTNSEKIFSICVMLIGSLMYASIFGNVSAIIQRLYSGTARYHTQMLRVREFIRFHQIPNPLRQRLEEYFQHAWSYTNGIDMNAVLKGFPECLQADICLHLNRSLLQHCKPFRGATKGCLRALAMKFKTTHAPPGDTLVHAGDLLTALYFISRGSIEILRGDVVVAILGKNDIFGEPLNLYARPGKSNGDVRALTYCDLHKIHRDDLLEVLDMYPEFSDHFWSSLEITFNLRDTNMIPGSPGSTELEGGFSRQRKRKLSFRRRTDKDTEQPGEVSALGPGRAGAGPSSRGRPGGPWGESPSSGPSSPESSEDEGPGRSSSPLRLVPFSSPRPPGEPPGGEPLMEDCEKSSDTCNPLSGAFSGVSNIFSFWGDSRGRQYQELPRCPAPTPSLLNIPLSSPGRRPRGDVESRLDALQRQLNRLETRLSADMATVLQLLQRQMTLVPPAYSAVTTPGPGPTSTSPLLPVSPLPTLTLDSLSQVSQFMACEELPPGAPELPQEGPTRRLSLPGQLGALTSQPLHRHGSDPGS

This assay has as its target human ether-à-go-go-related gene (hERG) potassium channel (human, UniProt Q12809). The experiment in a line: primary screen, population patch clamp on CHO cells stably expressing hERG; higher = less effect of the substance.
Turning to `COc1ccc(-n2c(C)cc(/C=C/c3nc(O)c([N+](=O)[O-])c(=O)[nH]3)c2C)cc1`, the “hERG current change (%, negative = inhibition) at 10uM” value came to 3.06%.
The result for `Cc1ccc(C)c(-n2cc(CN3CCN(C(=O)c4ncn[nH]4)CC3)c(-c3ccccc3)n2)c1` reads -30.7%; that for `O=C1Nc2ccccc2S/C1=C/Nc1cccc(Cl)c1`, -3.01%.
For `CN(CC(=O)Nc1ccccc1Cl)C(=O)c1ccc(COc2ccccc2)cc1` the value was -12.9%.
Regarding `CCCCn1nc(C(=O)N[C@@H](CCSC)c2nc3ccccc3[nH]2)c2ccccc2c1=O`, the “hERG current change (%, negative = inhibition) at 10uM” value is -28.7%.
For `O=C1CN(C(=O)c2ccc(Cl)c(S(=O)(=O)N3CCc4ccccc43)c2)c2ccccc2N1` the value was -21%; for `Cc1ccc(CN2CCN(Cc3nc4c(s3)CCCC4)CC2CCO)cc1` (stereo not drawn), -55.3%; for `COc1cc(/C=N/NC(=O)c2cc(C)n(-c3ccc(F)cc3)c2C)cc(OC)c1O`, -13.4%.
For `COc1ccc(CC(=O)NCCS(=O)(=O)N2CCN(c3ccccc3)CC2)cc1` the value was 12.7%; for `CCOC(=O)N1CCN(S(=O)(=O)c2cc(Cl)c(OC)cc2Cl)CC1`, 4.96%.
For `OC1(CNCc2cn[nH]c2-c2cc3ccccc3o2)CCCCC1` the value was -28.7%; for `Cn1c(=O)cc(OCC(=O)NCCCN2CCN(Cc3ccccc3)CC2)c2ccccc21`, -17.8%.
Turning to `COc1cccc(C2C(=O)N(C3CCCCC3)CC(=O)N2Cc2ccc(F)cc2)c1` (stereo not drawn), the “hERG current change (%, negative = inhibition) at 10uM” value was -43.8%.
For `CC1(C)CC(=O)C2=C(C1)c1c(ccc3ccccc13)NC2c1ccco1` (stereo not drawn) the value was 14.1%; for `COc1ccccc1C1N(c2cc(Cl)ccc2OC)C(=O)C2CCCN21` (stereo not drawn), 1.23%.
The result for `COC(=O)c1c(NC(=O)CSc2nnnn2-c2ccccc2)sc2c1CCC(C(C)(C)C)C2` (stereo not drawn) reads -1.38%; that for `CC(C)c1csc(CN2CCN(Cc3ccccc3)C(CCO)C2)n1` (stereo not drawn), -26.3%.
For `CC(C)CNC(=O)CN(c1ccccc1)S(=O)(=O)c1ccccc1[N+](=O)[O-]` the value was 2.38%; for `COC(=O)c1sc(S(=O)(=O)NCCC(=O)O)c(C(=O)OC)c1C`, 5.17%.
In the case of `Nc1c2c(nc3ccc(Br)cc13)N(Cc1ccccc1)CC2`, the “hERG current change (%, negative = inhibition) at 10uM” value came to -43.5%.
Turning to `CCCCCCCCCCOC(=O)Cn1c(COc2cccc(OC)c2)[n+](C)c2ccccc21.[Cl-]`, the “hERG current change (%, negative = inhibition) at 10uM” value is -76.7%.
For `O=C(Cn1c(=O)cnc2ccccc21)N1CCCc2ccccc21` the value was 10.8%.
Take `O=c1c2ccccc2nc(-c2ccccc2)n1-c1ccccc1O`: the “hERG current change (%, negative = inhibition) at 10uM” value is 16.1%.
With `O=C(O)c1cn(Cc2ccccc2)c2ccc(Cl)cc2c1=O`, the “hERG current change (%, negative = inhibition) at 10uM” value was -76.3%.
Take `CC(OCC(O)CNCC1COc2ccccc2O1)c1ccc(Cl)cc1` (stereo not drawn): the “hERG current change (%, negative = inhibition) at 10uM” value is recorded as -22.7%.
For `CCCCNC(=O)c1ccc(CS(=O)(=O)c2cccc(C(F)(F)F)c2)o1` the value was -53.5%; for `Cc1ccc(CN2C(=O)CCC2C(=O)NCCN(CC(C)C)CC(C)C)cc1` (stereo not drawn), -13.4%; for `Cc1ccc(-c2cc(C(=O)N3CCN(c4ccc(F)cc4)CC3)c3ccccc3n2)o1`, -35.7%.
For `COc1ccc(-c2c(C)nn3c(N4CCCCCC4)cc(C)nc23)cc1OC` the value was 7.94%.
For the compound `COc1ccc2c(c1)C(=O)N(c1ccc(C)cc1C)C(=O)C2`, the “hERG current change (%, negative = inhibition) at 10uM” value amounted to 7.6%.
The result for `Cc1oc(S(=O)(=O)N2CCOCC2)cc1C(=O)Nc1ccc(F)cc1` reads -6.29%.
For `CCCCCOc1ccc(NC(=O)C(=O)NCC2CCCN2CC)cc1` (stereo not drawn) the value was -77.9%.
`O=C(Nc1ccccc1Cl)c1cnccn1`: the “hERG current change (%, negative = inhibition) at 10uM” value was 2.9%.
The result for `CCc1cc(C(c2ccncc2)N2CCN(C)CC2)c(NC(=O)c2ccccc2)s1` (stereo not drawn) reads -40.2%.
For `O=C(/C=C/c1cccc([N+](=O)[O-])c1)c1ccc2c(c1)OCCO2` the value was 3.36%; for `COc1cccc(N2C(=O)CC(N3CCN(c4ccc([N+](=O)[O-])cc4)CC3)C2=O)c1` (stereo not drawn), -52.1%; for `CN(C)c1ccc(NC(=O)CN2CCN(c3ccc(F)cc3)CC2)cc1`, -4.56%.
The result for `COc1ccc(CN2CCCC(C(=O)Nc3cccc(-n4cccn4)c3)C2)cc1` (stereo not drawn) reads -58.9%; that for `CC1(C)Cc2nc3oc4c(SCC(N)=O)ncnc4c3cc2CO1`, 4.95%; that for `C/C=C(/C)C(=O)O[C@@H]1[C@H](OC(C)=O)c2c(ccc3ccc(=O)oc23)OC1(C)C`, -36%.
On to `CC1CCCN(CCOCCOc2ccc(Cl)cc2Br)C1.O=C(O)C(=O)O` (stereo not drawn), for which the “hERG current change (%, negative = inhibition) at 10uM” value is -61.1%.
For `COc1cc(CN2CCCC(CO)(Cc3cccc(Cl)c3)C2)cc2c1OCO2` (stereo not drawn) the value was -68.1%; for `COc1cccc(NC(=S)N(CCN(C)C)Cc2cccs2)c1`, -10.5%.
The result for `CC1CC(C)CN(CCOc2ccccc2-c2ccccc2)C1.O=C(O)C(=O)O` (stereo not drawn) reads -68.5%.
The result for `O=C(CCC(=O)N1CCOc2ccccc21)N1CCN(c2ccccc2)CC1` reads -70%; that for `CC1CCCC(NC(=O)CCC(=O)c2ccc(F)cc2)C1C` (stereo not drawn), 8.27%.
As for `COc1ccc(C(=O)NCC(=O)OCC(=O)N2N=C(c3ccc(Cl)cc3)CC2c2ccco2)cc1OC` (stereo not drawn), the “hERG current change (%, negative = inhibition) at 10uM” value is -5.57%.
For `O=C(Nc1nnc(SCC(=O)N2CCOCC2)s1)C1CC(=O)N(c2ccc(F)cc2)C1` (stereo not drawn) the value was 15%; for `O=C(c1ccc([N+](=O)[O-])cc1)N1CCN(C(=O)c2cccnc2)CC1`, -15.7%; for `CCN(CC)CCCn1c2c(c(SCC(=O)Nc3nccs3)nc1=O)CCC2`, -32%.
Consider `CCC(C)NCCOCCOc1ccc(C)cc1Br.O=C(O)C(=O)O` (stereo not drawn), for which the “hERG current change (%, negative = inhibition) at 10uM” value is -41%.
Turning to `COCCn1c(SCC(=O)Nc2ccc3c(c2)CCC3)nc2ccccc2c1=O`, the “hERG current change (%, negative = inhibition) at 10uM” value was 4.46%.
For `CC(=O)Cn1c(N2CCC(Cc3ccccc3)CC2)nc2c1c(=O)[nH]c(=O)n2C` the value was 10.3%.
For `CCOC(=O)C1(Cc2cccc(OC)c2)CCN(Cc2ccc(OC)c(O)c2)CC1` the value was -77.9%; for `CCN(CC)c1ccc(CN2CCC(C(=O)NCc3ccc(C)cc3)CC2)cc1.O=C(O)C(=O)O`, -65.3%; for `Cc1ccccc1-c1nc(CS(=O)CC(=O)NCCN2CCOCC2)c(C)o1` (stereo not drawn), 3.48%.
The result for `COC(=O)C1=C(Nc2ccc(OC)cc2)C=C(C)C(C(=O)OC)C1c1ccc(C)cc1` (stereo not drawn) reads 18.9%; that for `O=C(CSc1n[nH]c(-c2ccco2)n1)Nc1sc2c(c1C(=O)Nc1ccccc1)CCCC2`, -41%.
For the compound `COc1ccc(N2CCN(C(=O)c3cccnc3)CC2)c([N+](=O)[O-])c1`, the “hERG current change (%, negative = inhibition) at 10uM” value is on record as -70.8%.
For `CCNC(=S)N1CCN(c2nc(CC)nc3sc4c(c23)CCCC4)CC1` the value was -15.4%; for `CC(C)CN(CC(C)C)CC(O)COc1ccc([N+](=O)[O-])cc1.Cl` (stereo not drawn), -66.8%.
As to `Cc1ccccc1CC1(CO)CCCN(C(=O)Cc2c(F)ccc(F)c2F)C1` (stereo not drawn), the “hERG current change (%, negative = inhibition) at 10uM” value is reported as -0.736%.
The result for `CC(=O)NCCc1nc2cc(NC(=O)COc3cccc(C)c3)ccc2n1C` reads 6.53%; that for `Cc1onc(-c2c(Cl)cccc2Cl)c1C(=O)N1CCN(c2ccccc2F)CC1`, 7.58%.
For `COc1ccc(/C(O)=C/C(=O)C(=O)Nc2c(C)n(C)n(-c3ccccc3)c2=O)cc1` the value was 8.01%.
For `O=C(O)/C(=C\c1ccc(-c2ccccc2[N+](=O)[O-])o1)c1ccccc1` the value was 23.6%.
As for `C=C(Br)Cn1c(CCCC)nc2ccccc21`, the “hERG current change (%, negative = inhibition) at 10uM” value is given as -21.6%.
The result for `Cc1ccc(NC(=O)CSc2nnc(C3CC3)n2CC2CCCO2)cc1C` (stereo not drawn) reads -24%; that for `CCCOC(=O)c1ccccc1C(=O)OCCC`, -3.24%.
For `N#CC(Cc1ccccc1OC(F)F)c1nc2ccccc2[nH]1` (stereo not drawn) the value was -16.2%; for `Cc1cc(C(=O)NCCC(c2ccccc2)c2ccccc2)c(C)o1`, -17.5%; for `COc1ccc(NC(=O)CN(C2CCCCC2)S(C)(=O)=O)cc1Cl`, -18.4%.
For `CCc1ccc(NC(=O)c2sccc2-n2cccc2)cc1` the value was -7.29%.
For the compound `COc1ccc(CNc2cc([N+](=O)[O-])ccc2OC)cc1`, the “hERG current change (%, negative = inhibition) at 10uM” value is given as -1.02%.
The result for `CCOc1ccc(CC(=O)OCn2nnc3ccccc3c2=O)cc1` reads 11.4%; that for `Cc1ccc2[nH]c3c(c2c1)SC(C)(C)CC3=O`, 3.75%.
For `Cl.O=C(C1CCN(S(=O)(=O)c2cccs2)CC1)N1CCN(Cc2ccccc2)CC1` the value was 3.79%; for `CC(C)(C)[C@@H]1CCC(=O)N(CC[C@H](Sc2ccccc2)c2ccccc2)CC1`, 17.1%; for `COc1ccc(C(C)C)cc1S(=O)(=O)N1CCC(C(=O)NCc2cccnc2)CC1`, -5.48%.
For `Cc1ccc2c(c1)c1c3n2CCN(CCC(=O)O)C3CCC1` (stereo not drawn) the value was -3.49%; for `CC(C)(C)n1nnnc1C(c1cccnc1)N1CCN(c2cccc(C(F)(F)F)c2)CC1.Cl` (stereo not drawn), -53.3%; for `Cc1noc(C)c1COc1ccccc1C(=O)NC1CCC(C)CC1` (stereo not drawn), 0.497%.
As to `c1ccc(CC2CCN(Cc3nc(-c4ccccc4)no3)CC2)cc1`, the “hERG current change (%, negative = inhibition) at 10uM” value was found to be -8.93%.
The result for `CCOC(=O)c1ccoc1CSCc1ccc(C(=O)OC)o1` reads 5.24%.
The result for `CN(C(=O)CC1C(=O)NCCN1Cc1c(F)cccc1Cl)C1CCOCC1` (stereo not drawn) reads 17.9%; that for `COC(=O)C(C)Sc1ccc2nnc(-c3ccc(F)cc3)n2n1` (stereo not drawn), -27%.
For the compound `Cc1ccc2cc(CN(CCN(C)C)C(=O)Nc3ccc(Cl)cc3)c(=O)[nH]c2c1`, the “hERG current change (%, negative = inhibition) at 10uM” value is reported as -70.5%.

For the origin of these results see PMC4336329 (PLoS ONE, 2015).
